Results as given in PubChem BioAssay (Tox21).
Records with an inconclusive call do not appear. Where a call stands in place of a potency, no number is given. Calls of active or inactive are those of the source. Unless noted, the call rests on the fitted dose curve; in most records, active means well fitted curve in the direction sought with a large enough effect in the repeat runs; inconclusive means weak or mixed curves; inactive means no such curve, though single readings can be large; an effect the other way counts as inactive or inconclusive.

Tests used:
[1] = target: Progesterone receptor (Homo sapiens) (UniProt P06401); assay: qHTS assay to identify small molecule agonists of the progesterone receptor (PR) signaling pathway (AID 1346784; calls by dose curve; further: nearly all actives have a fitted effect of over 30% in size)
Procedure, shortened: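 PR-UAS-bla HEK 293T cells carrying a UAS-driven beta-lactamase reporter were seeded in medium with 2% charcoal-stripped FBS, preincubated 6 hr at 37C, then exposed to compounds in DMSO for 16 hr; agonism was read by LiveBLAzer B/G FRET fluorescence.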

[2] = target: Progesterone receptor (Homo sapiens) (UniProt P06401); assay: qHTS assay to identify small molecule antagonists of the progesterone receptor (PR) signaling pathway (AID 1346795; active means well fitted inhibition curve with a large enough effect in the signal ratio in the repeat runs, not every such curve was filed as active; the % refers to the signal ratio; further: potency means the concentration at half of the fitted maximal effect)
Procedure, shortened: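 PR-UAS-bla HEK293T cells carrying a UAS-driven beta-lactamase reporter were plated in medium with 2% charcoal-stripped FBS and rested 6 hr at 37C. Compounds were added with 1 nM R5020 (final) for 16 hr, then FRET substrate loaded 2 hr at room temperature.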

[3] = qHTS assay to identify small molecule antagonists of the progesterone receptor (PR) signaling pathway - cell viability counter screen (AID 1346798); further: series mostly up to about 92 µM; nearly all actives have a fitted effect of over 50% in size
Procedure, shortened: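 PR-UAS-bla HEK293T cells in medium with 2% charcoal-stripped FBS were treated with compounds plus R5020 for 16 hr at 37C. Cell viability was then read by CellTiter-Glo luminescence after 30 min at room temperature in the same wells.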

[4] = qHTS assay to identify small molecule agonists of the progesterone receptor (PR) signaling pathway - cell viability counter screen (AID 1346799; calls by dose curve; further: nearly all actives have a fitted effect of over 45% in size)
Procedure, shortened: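 PR-UAS-bla HEK293T cells, 3,000 per well in medium with 2% charcoal-stripped FBS, were preincubated 6 hr at 37C, then exposed to compounds for 16 hr; viability was read as CellTiter-Glo luminescence after 30 min at room temperature.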

[5] = qHTS assay to identify small molecule antagonists of the TGF-beta/Smad signaling pathway - cell viability counter screen (AID 1346824); further: nearly all actives have a fitted effect of over 50% in size
Procedure, shortened: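 SBE-bla HEK 293T cells were plated overnight at 37 C, then given compounds in DMSO plus TGF-beta1 (added as 0.25 ng/mL solution) for 5 hr. After the bla read, CellTiter-Glo was added to the same wells and luminescence read after 30 min at room temperature.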

[6] = qHTS assay to identify small molecule agonists of the TGF-beta/Smad signaling pathway - cell viability counter screen (AID 1346829); further: top concentration of the series differs between compounds; nearly all actives have a fitted effect of over 45% in size
Procedure, shortened: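 CellTiter-Glo luminescence readout; SBE-bla HEK 293T cells, overnight plating, compound 5 hr at 37 C/5% CO2, then bla substrate 2 hr RT, then CellTiter-Glo 30 min RT.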

[7] = target: Thyrotropin-releasing hormone receptor (Homo sapiens) (UniProt P34981); assay: qHTS assay to identify small molecule antagonists of the thyrotropin-releasing hormone receptor (TRHR) signaling pathway (AID 1346877; active means well fitted inhibition curve with a large enough effect in the repeat runs, not every such curve was filed as active; further: series mostly up to about 51 µM)
Procedure, shortened: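 Overnight-plated (18 h, 37 °C) HEK293 cells expressing TRHR were dye-loaded 2 h, treated with compound, then stimulated with TRH at 1 nM final. Fluorescence intensity was captured every second for 3 min.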

[8] = target: Thyrotropin-releasing hormone receptor (Homo sapiens) (UniProt P34981); assay: qHTS assay to identify small molecule agonists of the thyrotropin-releasing hormone receptor (TRHR) signaling pathway (AID 1346891; calls by dose curve; further: series mostly up to about 58 µM)
Procedure, shortened: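 TRHR-expressing HEK293 cells were plated 18 h at 37 °C/5% CO2, loaded with calcium dye 2 h at 37 °C, then given compound in DMSO; fluorescence was read kinetically for 3 min at 1 s intervals.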

[9] = Human pregnane X receptor (PXR) small molecule agonists, qHTS cell viability counter screen (AID 1346977); further: nearly all actives have a fitted effect of over 50% in size; further: potency means the concentration at half of the fitted maximal effect
Procedure, shortened: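 PXR-Luc HepG2 cells in medium with 5% charcoal-stripped FBS were pre-incubated 5hr, then exposed to compounds for 24hr at 37C. Viability was read in the same wells by CellTiter-Fluor fluorescence, reagent added after 23hr with a 1hr incubation.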

[10] = Caspase-3/7 induction in HepG2 cells by small molecules, qHTS assay (AID 1346978); further: nearly all actives have a fitted effect of over 15% in size
Procedure, shortened: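 Wild-type HepG2 cells (2,000/well) were settled 5 h at 37 C, 5% CO2, then exposed to compounds in DMSO for 17 h. Caspase-3/7 activity was read by luminescence 30 min after adding Caspase-Glo 3/7 reagent at room temperature.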

[11] = Caspase-3/7 induction in CHO-K1 cells by small molecules, qHTS cell viability counter screen (AID 1346979); further: nearly all actives have a fitted effect of over 35% in size; further: potency means the concentration at half of the fitted maximal effect
Procedure, shortened: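 Wild-type CHO-K1 cells were seeded at 1,500 per well, rested 5hr at 37 C, then exposed to compounds in DMSO. After 16hr, CellTiter-Fluor reagent was added and fluorescence read 1hr later as the viability measure.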

[12] = Caspase-3/7 induction in CHO-K1 cells by small molecules, qHTS assay (AID 1346980); further: nearly all actives have a fitted effect of over 15% in size
Procedure, shortened: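 Wild-type cells were seeded at 1,500 per well and settled 5 hr at 37 C, 5% CO2, then exposed to DMSO-dissolved compounds for 17 hr. Caspase-Glo 3/7 reagent was added, and luminescence was read after 30min at room temperature.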

[13] = Caspase-3/7 induction in HepG2 cells by small molecules, qHTS cell viability counter screen (AID 1346981); further: nearly all actives have a fitted effect of over 30% in size; further: potency means the concentration at half of the fitted maximal effect
Procedure, shortened: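 Treatment of HepG2 cells with DMSO-delivered compounds ran 16 hr at 37 C following a 5-hr pre-incubation of 2,000 cells/well. CellTiter-Fluor fluorescence, read after 1 hr, served as the viability measure in a qHTS format.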

[14] = target: Nuclear receptor subfamily 1 group I member 2 (Homo sapiens) (UniProt O75469); assay: Human pregnane X receptor (PXR) small molecule agonists, qHTS assay (AID 1346982); further: nearly all actives have a fitted effect of over 35% in size; further: potency means the concentration at half of the fitted maximal effect
Procedure, shortened: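 Stable HepG2 line reporting PXR-mediated CYP3A4 expression via luciferase. Treatment: 24 hr with compounds in DMSO at 37 C. Detection: ONE-Glo luminescence.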

[15] = target: Cytochrome P450 2D6 (Homo sapiens) (UniProt P10635); assay: Cytochrome P450 Family 2 Subfamily D Member 6 (CYP2D6) small molecule antagonists: luciferase reporter qHTS assay (AID 1671196); further: nearly all actives have a fitted effect of over 50% in size; further: potency means the concentration at half of the fitted maximal effect
Procedure, shortened: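 Chemicals tested for interference with CYP2D6 activity; proluciferin substrate, NADPH regeneration, 1 h at room temperature, luminescent detection.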

[16] = target: Cytochrome P450 2C19 (Homo sapiens) (UniProt P33261); assay: Cytochrome P450 Family 2 Subfamily C Member 19 (CYP2C19) small molecule antagonists: luciferase reporter qHTS assay (AID 1671197); further: nearly all actives have a fitted effect of over 65% in size; further: potency means the concentration at half of the fitted maximal effect
Procedure, shortened: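 Enzyme-substrate mix with proluciferin substrate (P450-Glo CYP2C19 system) preincubated with compounds 10 min at room temperature; NADPH regeneration solution added, 37C for 1 h; detection reagent stops reaction, luminescence read after 20 min. Ketoconazole positive control.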

[17] = target: Nuclear receptor subfamily 1 group I member 2 (Rattus norvegicus) (UniProt Q9R1A7); assay: Rat pregnane X receptor (rPXR) activation by small molecules, qHTS assay (AID 1346983); conditions: rPXR luciferase reporter cells, One-Glo luminescence, 24 h; stronger effect = higher value; further: nearly all actives have a fitted effect of over 20% in size
Procedure, shortened: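 Cell-based rPXR luciferase reporter assay, 2,000 cells per well, rested 5hr at 37 C before compound addition in DMSO, then 24 hr at 37 C. One-Glo reagent was added and luminescence read after 30 min at room temperature.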

[18] = target: Nuclear receptor subfamily 1 group I member 2 (Homo sapiens) (UniProt O75469); assay: CYP3A4 induction through human pregnane X receptor (PXR) by small molecules, qHTS assay (AID 1346984); further: nearly all actives have a fitted effect of over 40% in size
Procedure, shortened: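 After 24 h at 37C with compound, DPX-2 cells (HepG2, co-transfected PXR response element and CYP3A4 promoter-luciferase) got 3uM final P450-Glo Luciferin-IPA for 3 h; One-Glo luminescence followed.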

[19] = target: Nuclear receptor subfamily 1 group I member 2 (Homo sapiens) (UniProt O75469); assay: Human pregnane X receptor (PXR) activation by small molecules, qHTS assay (AID 1346985); further: nearly all actives have a fitted effect of over 40% in size
Procedure, shortened: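 DPX-2 cells (HepG2 co-transfected with a PXR response element and a CYP3A4-promoter luciferase construct) were seeded at 2,000 per well, rested 5 hr at 37C, then exposed to DMSO-dissolved compounds for 24 hr. Activation was read as luciferase luminescence.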

[20] = qHTS assay to identify small molecule agonists of the TGF-beta/Smad signaling pathway (AID 1346859; active means well fitted activation curve with a large enough effect in the signal ratio in the repeat runs, not every such curve was filed as active; the % refers to the signal ratio; further: series mostly up to about 77 µM)
Procedure, shortened: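 HEK 293T cells stably carrying a beta-lactamase reporter driven by the Smad binding element were seeded overnight, exposed to DMSO-dissolved compounds for 5 hr at 37 C, 5% CO2, then loaded with FRET substrate for 2 hr at room temperature.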

Chain of Progesterone receptor (Homo sapiens) (P06401 whole entry, looked up): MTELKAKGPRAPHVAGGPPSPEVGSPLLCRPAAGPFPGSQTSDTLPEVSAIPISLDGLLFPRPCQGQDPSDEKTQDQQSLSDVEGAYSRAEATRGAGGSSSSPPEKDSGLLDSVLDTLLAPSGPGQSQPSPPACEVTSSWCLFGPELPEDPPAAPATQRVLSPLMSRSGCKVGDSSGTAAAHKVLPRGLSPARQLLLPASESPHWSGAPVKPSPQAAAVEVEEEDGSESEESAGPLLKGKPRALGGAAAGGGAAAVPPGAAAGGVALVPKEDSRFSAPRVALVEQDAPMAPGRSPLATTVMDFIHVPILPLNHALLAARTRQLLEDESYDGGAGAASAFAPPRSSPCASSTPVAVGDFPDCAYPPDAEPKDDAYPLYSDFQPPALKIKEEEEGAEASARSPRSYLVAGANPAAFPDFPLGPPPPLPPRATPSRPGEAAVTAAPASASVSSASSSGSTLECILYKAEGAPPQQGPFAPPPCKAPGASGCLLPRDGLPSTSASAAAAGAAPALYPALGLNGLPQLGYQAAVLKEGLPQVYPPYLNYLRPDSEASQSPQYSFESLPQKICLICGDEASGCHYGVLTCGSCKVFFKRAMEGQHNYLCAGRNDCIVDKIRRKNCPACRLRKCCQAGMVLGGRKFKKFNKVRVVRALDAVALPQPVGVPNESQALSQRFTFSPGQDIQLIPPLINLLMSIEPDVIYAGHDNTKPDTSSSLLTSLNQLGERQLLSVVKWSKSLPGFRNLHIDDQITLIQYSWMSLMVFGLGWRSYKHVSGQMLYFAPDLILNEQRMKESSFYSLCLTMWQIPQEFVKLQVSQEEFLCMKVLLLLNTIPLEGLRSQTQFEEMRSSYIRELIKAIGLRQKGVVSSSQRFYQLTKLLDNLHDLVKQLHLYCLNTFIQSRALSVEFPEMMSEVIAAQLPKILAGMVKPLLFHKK
Chain of Thyrotropin-releasing hormone receptor (Homo sapiens) (P34981 whole entry, looked up): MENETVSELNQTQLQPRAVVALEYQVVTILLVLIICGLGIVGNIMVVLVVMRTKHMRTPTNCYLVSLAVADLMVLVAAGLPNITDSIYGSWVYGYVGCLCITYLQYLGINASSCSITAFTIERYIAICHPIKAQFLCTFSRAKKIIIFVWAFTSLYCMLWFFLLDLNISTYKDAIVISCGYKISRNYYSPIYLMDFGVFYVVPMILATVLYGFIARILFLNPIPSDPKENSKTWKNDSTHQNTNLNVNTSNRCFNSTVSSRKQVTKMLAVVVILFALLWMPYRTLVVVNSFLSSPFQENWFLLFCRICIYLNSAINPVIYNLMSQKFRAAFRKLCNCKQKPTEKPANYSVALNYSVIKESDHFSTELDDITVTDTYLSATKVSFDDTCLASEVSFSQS
Chain of Cytochrome P450 2C19 (Homo sapiens) (P33261 whole entry, looked up): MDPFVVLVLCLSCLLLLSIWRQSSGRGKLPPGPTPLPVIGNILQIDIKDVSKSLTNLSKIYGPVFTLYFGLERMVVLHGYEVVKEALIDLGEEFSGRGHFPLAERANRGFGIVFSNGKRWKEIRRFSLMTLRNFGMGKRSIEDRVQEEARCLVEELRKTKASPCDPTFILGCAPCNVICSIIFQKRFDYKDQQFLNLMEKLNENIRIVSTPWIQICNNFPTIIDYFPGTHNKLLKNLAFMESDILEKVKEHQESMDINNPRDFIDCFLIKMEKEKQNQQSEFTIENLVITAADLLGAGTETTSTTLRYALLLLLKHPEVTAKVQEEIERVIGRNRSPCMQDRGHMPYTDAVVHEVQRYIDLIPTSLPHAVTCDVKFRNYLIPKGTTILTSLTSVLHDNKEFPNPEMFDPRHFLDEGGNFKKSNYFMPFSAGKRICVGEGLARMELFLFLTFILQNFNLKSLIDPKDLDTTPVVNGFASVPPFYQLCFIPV
Chain of Cytochrome P450 2D6 (Homo sapiens) (P10635 whole entry, looked up): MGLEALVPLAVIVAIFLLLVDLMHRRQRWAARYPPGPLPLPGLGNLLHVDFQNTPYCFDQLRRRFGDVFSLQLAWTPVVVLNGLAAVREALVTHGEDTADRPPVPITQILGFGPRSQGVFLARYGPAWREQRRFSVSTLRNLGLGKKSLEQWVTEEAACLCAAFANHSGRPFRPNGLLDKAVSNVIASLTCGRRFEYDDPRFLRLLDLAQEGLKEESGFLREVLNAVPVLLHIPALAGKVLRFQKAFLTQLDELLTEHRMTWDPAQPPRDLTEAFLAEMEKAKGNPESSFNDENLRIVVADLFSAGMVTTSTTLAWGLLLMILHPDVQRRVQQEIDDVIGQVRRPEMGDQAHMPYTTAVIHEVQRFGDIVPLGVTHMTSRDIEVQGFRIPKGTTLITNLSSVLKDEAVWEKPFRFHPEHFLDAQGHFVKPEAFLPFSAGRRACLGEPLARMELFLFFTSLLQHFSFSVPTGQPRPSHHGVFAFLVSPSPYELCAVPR
Chain of Nuclear receptor subfamily 1 group I member 2 (Homo sapiens) (O75469 whole entry, looked up): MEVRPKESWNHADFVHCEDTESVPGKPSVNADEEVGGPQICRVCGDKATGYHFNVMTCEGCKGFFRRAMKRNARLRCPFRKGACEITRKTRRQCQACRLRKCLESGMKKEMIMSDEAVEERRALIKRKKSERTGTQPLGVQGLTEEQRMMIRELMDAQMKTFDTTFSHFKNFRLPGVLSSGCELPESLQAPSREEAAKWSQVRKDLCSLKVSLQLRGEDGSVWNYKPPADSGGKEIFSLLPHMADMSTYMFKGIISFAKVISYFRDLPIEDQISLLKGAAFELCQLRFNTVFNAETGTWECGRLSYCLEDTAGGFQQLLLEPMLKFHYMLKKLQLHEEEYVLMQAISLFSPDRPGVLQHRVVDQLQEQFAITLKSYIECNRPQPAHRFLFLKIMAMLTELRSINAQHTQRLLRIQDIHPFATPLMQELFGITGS
Chain of Nuclear receptor subfamily 1 group I member 2 (Rattus norvegicus) (Q9R1A7 whole entry, looked up): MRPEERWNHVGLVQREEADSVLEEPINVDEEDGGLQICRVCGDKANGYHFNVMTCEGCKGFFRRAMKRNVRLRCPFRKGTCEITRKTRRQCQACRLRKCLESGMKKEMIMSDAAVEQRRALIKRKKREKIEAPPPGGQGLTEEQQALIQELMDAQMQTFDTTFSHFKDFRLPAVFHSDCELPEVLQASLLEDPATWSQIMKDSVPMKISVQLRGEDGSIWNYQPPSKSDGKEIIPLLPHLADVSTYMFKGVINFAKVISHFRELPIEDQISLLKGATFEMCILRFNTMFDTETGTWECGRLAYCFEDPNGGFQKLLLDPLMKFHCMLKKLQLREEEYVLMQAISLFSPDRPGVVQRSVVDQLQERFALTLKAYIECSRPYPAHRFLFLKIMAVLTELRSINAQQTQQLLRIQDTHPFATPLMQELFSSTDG

With O=C(O)Cc1ccccc1Nc1c(Cl)cccc1Cl the Potency [1] was “inactive”, the Potency [2] was “inactive” and the Potency [3] was “inactive”. The Potency [4] was “inactive”, the Potency [5] was “inactive” and the Potency [6] was “inactive”. The Potency [7] was “inactive”, the outcome [8] was “inactive” and the Potency [9] was “inactive”. The Potency [10] was “inactive”, the Potency [11] was “inactive” and the Potency [12] was “inactive”. For the same molecule, the Potency [13] was “inactive”, the Potency [14] was “inactive” and the Potency [15] was “inactive”. The Potency [16] was “inactive”.
For Cc1ccc(C(=O)O)cc1, the Potency [1] was “inactive”, the Potency [2] was “inactive” and the Potency [3] was “inactive”. The Potency [4] was “inactive”, the Potency [5] was “inactive” and the Potency [6] was “inactive”. The Potency [7] was “inactive”, the outcome [8] was “inactive” and the Potency [9] was “inactive”. For the same molecule, the Potency [10] was “inactive”, the Potency [11] was “inactive” and the Potency [12] was “inactive”. The Potency [13] was “inactive”, the Potency [14] was “inactive” and the Potency [15] was “inactive”.
For Cc1c(F)c(N2CCNC(C)C2)cc2c1c(=O)c(C(=O)O)cn2C1CC1 (stereo unspecified), the Potency [1] was “inactive”, the Potency [2] was “inactive” and the Potency [3] was “inactive”. For the same molecule, the Potency [4] was “inactive”, the Potency [5] was “inactive” and the Potency [6] was “inactive”. For the same molecule, the Potency [9] was “inactive”, the Potency [10] was “inactive” and the Potency [11] was “inactive”. For the same molecule, the Potency [12] was “inactive”, the Potency [13] was “inactive” and the Potency [14] was “inactive”. For the same molecule, the max activation [17] was -0.343% (inactive), the Potency [18] was “inactive” and the Potency [19] was “inactive”. The Potency [15] was “inactive” and the Potency [16] was “inactive”.
In the case of Cc1cc(-c2ccc(N=Nc3cc(S(=O)(=O)O)c4ccccc4c3N)c(C)c2)ccc1N=Nc1cc(S(=O)(=O)O)c2ccccc2c1N, the Potency [1] is reported as “inactive”, the Potency [2] is reported as “inactive” and the Potency [3] is reported as “inactive”. The Potency [5] was “inactive”, the Potency [6] was “inactive” and the Potency [7] was “inactive”. The outcome [8] was “inactive”, the Potency [10] was “inactive” and the Potency [11] was 54.8 µM (active). For the same molecule, the Potency [12] was “inactive”, the Potency [13] was “inactive” and the Potency [14] was 19.4 µM (active). The Potency [15] was 2.26 µM (active) and the Potency [16] was “inactive”.
With CCN(CC)c1ccc2c(-c3ccc(S(=O)(=O)O)cc3S(=O)(=O)[O-])c3ccc(=[N+](CC)CC)cc-3oc2c1 the Potency [1] was “inactive”, the Potency [2] was “inactive” and the Potency [3] was “inactive”. The Potency [5] was “inactive”, the Potency [20] was “inactive” and the Potency [7] was “inactive”. For the same molecule, the Potency [9] was 5.01 µM (active), the Potency [10] was “inactive” and the Potency [11] was 6.31 µM (active). The Potency [12] was “inactive”, the Potency [13] was 8.91 µM (active) and the Potency [14] was “inactive”. The Potency [15] was 29.2 µM (active) and the Potency [16] was 92.2 µM (active).
With Cc1cc(-n2nc3ccc(Cl)cc3n2)c(O)c(C(C)(C)C)c1 the Potency [1] was “inactive”, the Potency [2] was “inactive” and the Potency [4] was “inactive”. For the same molecule, the Potency [5] was “inactive”, the Potency [6] was “inactive” and the Potency [9] was “inactive”. For the same molecule, the Potency [10] was “inactive”, the Potency [11] was “inactive” and the Potency [12] was “inactive”. For the same molecule, the Potency [13] was “inactive”, the Potency [14] was “inactive” and the max activation [17] was -2.8% (inactive). For the same molecule, the Potency [18] was “inactive”, the Potency [19] was “inactive” and the Potency [15] was “inactive”. For the same molecule, the Potency [16] was “inactive”.
For OC12N=C(c3ccccc3)SC1Cc1cc(Cl)ccc12 (stereo unspecified), the Potency [1] was “inactive”, the Potency [2] was 43.3 µM (active) and the Potency [5] was “inactive”. The Potency [6] was “inactive”, the Potency [20] was “inactive” and the Potency [10] was “inactive”. For the same molecule, the Potency [12] was “inactive”, the Potency [14] was 10.9 µM (active) and the Potency [15] was 39.9 µM (active). For the same molecule, the Potency [16] was 0.126 µM (active).
In the case of O=C(Oc1ccccc1)Oc1ccccc1, the Potency [1] is reported as “inactive”, the Potency [3] is reported as “inactive” and the Potency [4] is reported as “inactive”. The Potency [5] was “inactive”, the Potency [6] was “inactive” and the Potency [20] was “inactive”. For the same molecule, the Potency [7] was “inactive”, the outcome [8] was “inactive” and the Potency [9] was “inactive”. For the same molecule, the Potency [10] was “inactive”, the Potency [11] was “inactive” and the Potency [12] was “inactive”. The Potency [13] was “inactive” and the Potency [15] was “inactive”.
